Assay outcomes (PubChem BioAssay)
Only some compounds are listed: those with a hit (about 2% of all), similar ones and a draw of the others.
FUS yeast rescue: rescues growth of FUS-expressing yeast; Potency, µM (top dose mostly 76.6 µM), usual class: activators; AID 1347120; S. cerevisiae FUS-expressing, growth rescue, OD600, 24 h; 390,000 tested, 0.24% active;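 further: potency means the concentration at half of the fitted maximal effect; plate controls were DMSO vehicle for no effect and reference control for full effect; nearly all actives have a fitted effect of over 55% in size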
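Compound concentration series was pinned onto galactose-induced FUS-expressing yeast seeded at OD 0.005. Plates sat 24hr at 30C; absorbance at 600 nm gave growth. DMSO served as background control.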
TDP43 rescue: rescues yeast growth from TDP-43 toxicity | Potency, µM (series often up to 46.1 µM), for the others: at the top dose growth rescue (activation), actives largely listed as activators | TDP-43 expressing yeast growth rescue, BacTiter-Glo, 24 h | 410,000 tested, 1.8% active | AID 652104; further: potency means the concentration at half of the fitted maximal effect; % of control where 0% means no effect; nearly all actives have a fitted effect of over 50% in size
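Galactose-induced TDP-43 yeast, OD600=0.02, compound pinned; 24 hr, 30 deg C; BacTiter-Glo luminescence for growth. Inhibitors of TDP-43 toxicity read as activators.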
IDH1 R132H inh: human IDH1 R132H inhibition | O75874 | IDH1-R132H enzyme, NADPH consumption, diaphorase/resazurin fluorescence | Potency, µM (top dose mostly 76.6 µM), without a hit: at the top dose activity change, negative = inhibition, hits mostly inhibitors | 390,000 tested, 0.093% active; further: potency means the concentration at half of the fitted maximal effect; on the % scale 0 is the no-effect control and ±100 the full control effect; nearly all actives have a fitted effect of over 65% in size
Target sequence (O75874 whole entry R132H, stated change not applied): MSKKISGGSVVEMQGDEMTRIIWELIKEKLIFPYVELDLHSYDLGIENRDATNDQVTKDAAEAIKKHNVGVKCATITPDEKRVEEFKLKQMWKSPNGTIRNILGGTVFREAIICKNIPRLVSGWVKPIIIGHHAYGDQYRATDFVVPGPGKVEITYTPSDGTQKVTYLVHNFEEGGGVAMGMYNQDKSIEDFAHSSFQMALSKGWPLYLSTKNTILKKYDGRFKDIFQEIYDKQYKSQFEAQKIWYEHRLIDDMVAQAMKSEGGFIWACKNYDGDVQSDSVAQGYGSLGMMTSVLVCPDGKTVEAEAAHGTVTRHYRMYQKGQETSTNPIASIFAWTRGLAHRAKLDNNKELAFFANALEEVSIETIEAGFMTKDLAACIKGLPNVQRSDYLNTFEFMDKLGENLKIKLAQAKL
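IDH1-R132H (0.5 ug/mL) preincubated 30 min with compound, then NADPH (0.016 mM) and alpha-KG (2 mM) added; 80 min at RT, pH 7.5. Remaining NADPH coupled via diaphorase/resazurin to fluorescence (540/590 nm); concentration-response curves normalized to no-enzyme control.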
LDHA inh: LDHA (human) enzyme inhibition. P00338. purified LDHA, NADH/diaphorase-resazurin fluorescence; hits give low values. activity change, % (values are at about 110 or 230 µM). 480,000 tested, 0.15% active; in the data active means activity change below about -30%; inconclusive means mostly about -25% to -30%;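 further: plate controls were DMSO wells for no effect and wells without enzyme for full effect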
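LDH5 2 nM; NADH 0.06 mM, pyruvate 0.2 mM; 200 mM Tris pH 7.4, EDTA, Tween-20; 5 min RT. Detection: diaphorase 0.133 mg/mL + resazurin 37 µM, fluorescence ex540/em590 at 0 and 20 min; normalized to enzyme-free and DMSO wells.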
aSyn yeast inh: alpha-synuclein toxicity inhibition in yeast; Yeast expressing alpha-synuclein, growth rescue, BacTiter-Glo, 24 h; Potency, µM (titrated, usually from 46.1 µM), without a hit: at the top dose growth rescue (activation), actives largely listed as activators; 370,000 tested, 0.14% active; AID 652106; further: potency means the concentration at half of the fitted maximal effect; % of control where 0% means no effect; nearly all actives have a fitted effect of over 65% in size
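Screening used galactose-induced yeast with toxic alpha-synuclein levels, exposed to compound for 24 hr at 30 deg C. Cell growth, read with BacTiter-Glo luminescence, gave the measured signal.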
Abeta yeast res: compounds reversing amyloid beta toxicity in yeast. yeast expressing A-beta42, growth rescue, OD600, 48 h; response scale: 0% DMSO, 100% iron-clioquinol control. Potency, µM (titrated, usually from 46.1 µM), actives largely listed as activators. 410,000 tested, 0.063% active. AID 1347071; further: potency means the concentration at half of the fitted maximal effect; nearly all actives have a fitted effect of over 55% in size
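Yeast growth medium received pinned compounds, then yeast cells expressing toxic A-beta were added; plates incubated at 30 C for 48 hr. Growth read as absorbance at 600 nm, normalized to DMSO and equimolar FeCl3 plus clioquinol controls.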
* = called active by the depositor; i = inactive; ? = inconclusive; · = no result shown; ! = repeats disagree. Unless noted, the call rests on the fitted dose curve; in most records, active means well fitted curve in the direction sought with a large enough effect; inconclusive means small, poorly fitted or top-dose-only effect, or another doubt; inactive means no such curve, though single readings can be large; an effect the other way counts as inactive or inconclusive.

SMILES	FUS yeast rescue	TDP43 rescue	IDH1 R132H inh	LDHA inh	aSyn yeast inh	Abeta yeast res
Cc1ccc(NC(=O)c2cc(C)n(-c3ccccc3)c2C)cc1	i	25µM*	26%	-1	-15%	i
Cc1ccc(S(=O)(=O)NCc2ccc3c(c2)OCO3)cc1C	i	18µM*	8%	-10	-20%	i
CCOC(=O)c1sc(=S)n(-c2ccc(OC)cc2)c1C	i	20µM*	5%	-3	-1%	i
O=C(Nc1nnc(-c2ccc3c(c2)CCCC3)o1)c1ccccc1Cl	i	10µM*	-8%	-3	?	i
COc1cc2ccccc2cc1C(=O)N1CCN(c2nc3c(F)cc(F)cc3s2)CC1	?	16µM*	-11%	-2	·	i
O/N=C/C(Cl)=C(Sc1ccc(Cl)cc1)Sc1ccc(Cl)cc1	·	·	·	5	·	·
C[N+](C)(N)Cc1ccccc1	·	·	·	2	·	·
CCCCOC(=O)/C=C/c1ccc(OC(=O)OC)c(OC(=O)OC)c1	i	14µM*	3%	12	-41%	i
Brc1cccc(OCCN2CCOCC2)c1	i	-12%	10%	-21	-4%	i
N#Cc1ccc(C(=O)NCCc2ccccn2)cc1	·	·	·	8	·	·
COc1ccc2c(c1)c(=O)oc1cc(OCC(=O)N3CCC(C)CC3)ccc12	i	?	-1%	-6	14%	i
O=c1[nH]c2cc3c(cc2cc1C(c1nnnn1Cc1ccccc1)N1CCN2CCCC2C1)OCCO3 (configuration not stated)	18µM*	-21%	1%	-1	3%	i
Cc1cc(C)cc(-n2c(C)nc3cc(C(=O)O)ccc32)c1	i	13µM*!	1%	-7	-1%	i
Cn1c(=O)c2c(ncn2Cc2ccc(Cl)cc2Cl)n(C)c1=O	·	·	·	-3	·	·
COc1ccc2c(c1)c1nnc(SCC(=O)N3C(C)CCCC3C)nc1n2C (configuration not stated)	i	14µM*	-4%	-10	8%	i
CCN1CCN(CCOc2ccc3c(=O)c(-c4ccc(OC)cc4)coc3c2C)CC1	·	·	·	5	·	·
Cc1ccc(Nc2nc(CSc3nnnn3-c3ccccc3)cs2)cc1	i	14µM*	-2%	1	-8%	i
NC(=O)c1sc2nc3c(c(-c4ccco4)c2c1N)CCC3	i	7%	4%	3	10µM*	i
C1=CC2CC1CC2CN1CCN(Cc2ccccc2)CC1 (configuration not stated)	i	-13%	2%	-32*	-3%	i
Cc1ccccc1CN1C[C@H]2CON(C)[C@H]2C[C@H]1c1cccc(Br)c1	i	?	2%	2	5%	i
c1ccc(Cc2nc(-c3ccc4c(c3)OCCCO4)cs2)cc1	·	·	·	2	·	·
COCCNc1nc(-c2cc(-c3ccccc3)on2)cc(C(C)C)n1	i	16µM*	-2%	0	-12%	i
CCOc1cc(C)c(C(C)C)cc1S(=O)(=O)n1ccnc1CC	i	20µM*	?	2	·	i
Cn1nc(-c2ccccc2)c(C(=O)Nc2ccc(Cl)cc2)c1Cl	i	3.2µM*	-1%	-9	4%	i
COCCn1c(CCC(=O)O)ccc1-c1cccs1	i	-18%	-1%	6	11%	i
SMILES	FUS yeast rescue	TDP43 rescue	IDH1 R132H inh	LDHA inh	aSyn yeast inh	Abeta yeast res
c1ccc(-c2cn(-c3ccccc3)c3ncnc(N4CCCCC4)c23)cc1	i	18µM*	-1%	-3	-1%	i
CCCNc1nc(-c2ccc(S(=O)(=O)N3CCOCC3)cc2)cs1	·	·	·	-5	·	·
O=C(COC(=O)c1ccc([N+](=O)[O-])o1)Nc1ccc(N2CCOCC2)cc1	i	?	-12%	-1	-21%	i
O=C(c1ccccc1)N1CCN(c2ncnc3sc4c(c23)CCC4)CC1	i	22µM*	-10%	-6	11%	i
Cc1ccc2nc(-c3ccc(C)s3)cc(C(=O)NCc3ccco3)c2c1	·	·	·	-7	·	·
COc1ccc(C(C)(O)c2nc(-c3cncnc3)cs2)cc1 (configuration not stated)	i	27%	·	-3	2%	i
CC1CCCN(CC2CCCCCN2)C1 (configuration not stated)	·	·	·	3	·	·
CC(c1ccccc1)N1C(=O)c2cccnc2C1=O (configuration not stated)	i	2µM*	2%	-1	1%	i
Cc1c(CCC(=O)Nc2nccs2)c(=O)oc2c(C)c(O)ccc12	·	·	·	1	·	·
CN(C)S(=O)(=O)Oc1ccsc1C(=O)Nc1ccc(Br)cc1	i	13µM*	7%	-3	10%	?
CCOC(=O)c1sc2nc3c(cc2c1N)COC(C)(CC)C3 (configuration not stated)	i	11µM*	3%	0	·	i
CCCCNC(=O)CN1CCN(Cc2ccc3cc(OC)ccc3c2)CC1	i	-7%	8%	-33*	-7%	i
Nc1nc(-c2cc(Cl)cc(Cl)c2OC(F)F)cs1	i	16µM*	2%	-5	2%	i
Cn1cc(C(N)=O)c2ccccc21	i	18%	-10%	-8	-4%	i
Cc1c(N)cccc1-c1nc2cc(C(C)C)ccc2o1	·	·	·	-6	·	·
Fc1ccc(NN=C2c3ccccc3-c3ccccc32)c(F)c1	·	·	·	5	·	·
O=C(/C=C/c1ccc(Cl)cc1Cl)N1CCN(c2ccc([N+](=O)[O-])c(N3CCOCC3)c2)CC1	·	?	10%	-6	-7%	i
COc1cccc(C(=O)/C(=C/c2cccnc2)c2nc3ccccc3o2)c1	·	·	·	-11	·	·
Cc1ccc(OCCn2cc(C(=O)c3ccco3)c3ccccc32)cc1C	i	12%	17%	-3	·	i
CCCNC(=O)C1(C)CCCN(C(=O)C2(c3ccc(Cl)cc3)CCCC2)C1 (configuration not stated)	i	35µM*	·	-3	6%	i
CCc1ccccc1NS(=O)(=O)c1ccc(-c2coc(C)n2)cc1	i	13µM*	-5%	-1	0%	i
CC(=O)c1ccc(NC(=O)c2ccc(-c3ccc(Cl)cc3)o2)cc1	i	11µM*	·	0	·	i
COc1ccc(NC(=O)C2CC(c3c(F)cccc3Cl)=NO2)cc1 (configuration not stated)	i	13µM*	-13%	-15	-2%	i
O=C(/C=C/c1ccco1)Nc1ccccc1N1CCCC1	i	6%	-1%	0	?	i
